# VDR inh: inhibitors of human vitamin D receptor; VDR-SRC2-3 peptide fluorescence polarization, 2 h; P11473; hit rate 0.93% among 400,000; Potency, µM, for the others: max response, negative = inhibition, actives largely listed as inhibitors; AID 504847
#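 Two reagent solutions held at 4 deg C in the dark were dispensed, compounds pinned at 23 nl, and the mixture incubated 2 h at room temperature. Read-out: fluorescence polarization of VDR–SRC2-3 peptide binding.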
# Sfp PPTase inh: Sfp phosphopantetheinyl transferase inhibition. Q9F4F7. Biochemical Sfp PPTase activity, qHTS. Potency, µM, inactives show largest response in the series, negative = inhibition, actives largely listed as inhibitors. hit rate 3.5% among 310,000. AID 1490;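 further: the enzyme is Sfp with the accession as filed and its product quenches rhodamine fluorescence; 0% = enzyme reaction without inhibitor and -100% = no enzyme wells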
#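 Sfp 15 nM + cpd, 15 min RT; start w/ rhodamine-CoA 5 uM, BHQ-2-YbbR 12.5 uM (final); 50 mM Hepes pH 7.6, 10 mM MgCl2, 0.01% NP-40, 0.01% BSA; read 525/598 nm at 0 and 30 min.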
# Tau FP inhib: blocks human tau fibril formation measured by polarization. K18 P301L tau heparin fibrillization, Alexa594 FP, 6 h. hit rate 0.39% among 280,000. Potency, µM (doses to about 57.7 µM), for the others: top-dose activity, negative = inhibition, usual class: inhibitors; further: nearly all actives have a fitted effect of over 55% in size
#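 Recombinant K18 P301L […], labeled with Alexa 594 at 0.24 uM over 15 uM unlabeled; heparin inducer 20 uM final; 37 C, 6 hr; FP endpoint.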
# Tau fluor cs: counter-screen for tau fibril formation inhibitors | hit rate 0.93% among 280,000 | tau K18 P301L Alexa594 fluorescence, heparin fibrillization | Potency, µM (series often up to 57.7 µM), inactives show at the top dose activity change, negative = decrease; further: nearly all actives have a fitted effect of over 55% in size
#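 Human K18 P301L tau (15 uM unlabeled plus 0.24 uM Alexa 594-labeled, final) in 100 mM sodium acetate pH 7 was mixed with compound and 20 uM heparin and incubated 6 hr at 37 C.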
# Tau ThT inhib: inhibitors of human tau fibril formation, thioflavin T binding. P10636. recombinant tau K18 P301L, heparin-induced fibrillization, ThT fluorescence. Potency, µM (doses to about 57.4 µM), inactives show top-dose activity, negative = inhibition, hits mostly inhibitors. hit rate 2.1% among 270,000. AID 1460; further: nearly all actives have a fitted effect of over 55% in size
#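 Using a mix of unlabeled (15 uM) and Alexa 594-labeled (0.24 uM) tau K18 P301L, heparin-triggered fibrillization over 6 hr at 37 C was scored by ThT fluorescence.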
# PLK1 PBD block: blocks phosphopeptide binding to human PLK1 polo-box domain. P53350. hit rate 2.8% among 360,000. Potency, µM, inactives show max response, negative = inhibition, hits mostly inhibitors. Plk1 PBD binding of FITC phosphopeptide, fluorescence polarization; further: series mostly up to about 57 µM; nearly all actives have a fitted effect of over 65% in size
# Target sequence (P53350 whole entry, looked up, the tested form may be a part): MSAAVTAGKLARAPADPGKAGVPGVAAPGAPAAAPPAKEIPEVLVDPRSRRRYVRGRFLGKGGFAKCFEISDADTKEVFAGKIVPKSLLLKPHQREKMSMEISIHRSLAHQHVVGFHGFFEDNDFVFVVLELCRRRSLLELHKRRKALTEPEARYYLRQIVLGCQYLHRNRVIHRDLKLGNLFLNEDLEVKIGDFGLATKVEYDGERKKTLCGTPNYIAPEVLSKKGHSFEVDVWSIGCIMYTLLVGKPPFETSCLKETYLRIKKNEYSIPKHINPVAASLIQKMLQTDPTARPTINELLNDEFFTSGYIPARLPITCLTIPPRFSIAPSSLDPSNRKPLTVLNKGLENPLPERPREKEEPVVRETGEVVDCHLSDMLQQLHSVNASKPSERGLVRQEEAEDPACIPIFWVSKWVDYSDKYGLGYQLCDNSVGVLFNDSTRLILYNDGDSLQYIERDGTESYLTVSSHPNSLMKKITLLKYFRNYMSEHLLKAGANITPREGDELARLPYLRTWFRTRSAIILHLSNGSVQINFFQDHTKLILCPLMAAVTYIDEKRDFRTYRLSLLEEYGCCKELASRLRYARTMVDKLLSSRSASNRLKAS
# Active calls of the source: *; ? = inconclusive; / = not tested or not shown; [ ] = another dose, or the depositor's remark. Compounds with a hit are over-represented: about 6% of the library has one in this group of screens. The call rests on the fitted dose curve; in most records, active means well fitted curve in the direction sought with a large enough effect; inconclusive means small, poorly fitted or top-dose-only effect, or another doubt; inactive means no such curve, though single readings can be large; an effect the other way counts as inactive or inconclusive. Unless noted, on the % scale 0 is the no-effect control and ±100 the full control effect; potency means the concentration at half of the fitted maximal effect.
SMILES,VDR inh,Sfp PPTase inh,Tau FP inhib,Tau fluor cs,Tau ThT inhib,PLK1 PBD block
COc1cc(C(=O)NS(=O)(=O)c2ccccc2C)ccc1Cc1cn(C)c2ccc(NC(=O)OC3CCCC3)cc12,50µM*,-14%,-11%,-30%,?,/
O=C(CCCOc1ccc(Cl)cc1Cl)N/N=C/c1cccc([N+](=O)[O-])c1,-1%,-8%,7%,-1%,3%,27µM*
CCOC(=O)C1=C(C(=O)OCC)N(CC)CCC1=O,-8%,/,/,/,/,?
O=c1c(-c2ccc(Br)cc2)[n+]([O-])c2ccccc2n1OCc1ccccn1,-17%,0%,-8%,-2%,0%,24µM*
CC1(CC(=O)N/N=C/c2cc([N+](=O)[O-])c(O)cc2O)OCCO1,?,6%,-4%,-10%,?,9.5µM*
COc1ccc(OC)c(CNC(=O)CCC(=O)N2Cc3cccc(OC)c3Oc3ncccc32)c1,-3%,28%,/,/,/,-1%
CC1=C/C(=C\C=C(C#N)C#N)N(C)c2ccccc21,-4%,-7%,-18%,5%,?,13%
Cc1cc(O)c(C(C)C)cc1N=Cc1ccc(N(C)C)cc1,45µM*,/,/,/,/,-18%
O=C(NCCc1ccccc1)C1(c2cccs2)CCOCC1,6%,/,-20%,-9%,-6%,/
CC(C)C[C@@H](C(=O)N[C@@H](Cc1c[nH]c2ccccc12)C(N)=O)N1C[C@]2(CCCN2C(=O)[C@H](Cc2ccccc2)NC(=O)[C@H](Cc2ccccc2)NC(=O)[C@H](CCC(N)=O)NC(=O)[C@H](CCC(N)=O)NC(=O)[C@@H]2CCCN2C(=O)[C@H](CCCCN)NC(=O)[C@@H]2CCCN2C(=O)[C@@H](N)CCCNC(=N)N)CC1=O,0%,-2%,/,/,/,/
O=C1CC(SC(=S)C2CCCC2=O)C(=O)N1 (centres undefined),/,/,/,/,/,13µM*
Cc1sc2nc(-c3ccncc3)[nH]c(=O)c2c1-c1ccccc1,/,9%,-2%,-3%,-11%,/
Cc1nn(-c2ccccc2)c(Cl)c1/C=C1\SC(=S)N(CCCCCC(=O)O)C1=O,?,-4%,20%,5%,?,24µM*
COc1ccc(CCNC(=O)CC2SC(N)=NC2=O)cc1OC (centres undefined),?,23%,3%,6%,-4%,21µM*
CCOc1ccc(C(=O)Nc2ccc3nc(N4CCN(CC)CC4)cc(C)c3c2)cc1,-3%,6%,/,/,/,-9%
Cc1ccc2nc3c(cc2c1)CN(Cc1ccco1)C(=NCC1CCCO1)S3 (centres undefined),?,?,-2%,-20%,-14%,27µM*
Cc1ccccc1Cn1cc(CCC(=O)NC(C)c2ccccc2)c2ccccc21 (centres undefined),19%,/,0%,-15%,-11%,/
COCCn1c(=O)cnc2cnc(N3CCN(C)CC3)nc21,-3%,-6%,/,/,/,/
CC(=O)Nc1ccc(OCCOc2ccc([N+](=O)[O-])cc2)cc1,-6%,89µM*,-7%,-14%,?,-18%
O=c1c(N2CCc3ccccc3C2)csc2ccccc12,3%,/,0%,-21%,14µM*,/
Cc1snc(SCC(=O)c2ccc(Cl)cc2)c1C#N,-25%,28µM*,?,?,?,21µM*
COC(Cn1cc(C)c(=O)[nH]c1=O)OC,-1%,-2%,-14%,-14%,-10%,-1%
COc1ccc(C(=O)C[n+]2ccccc2C)cc1,32µM*,-14%,0%,-4%,-3%,6µM*
S=C(c1ccc(-c2cc(Cl)ccc2Cl)o1)N1CCCCC1,-17%,16µM*,13%,-1%,0%,-1%
COc1ccc2nc(N=Nc3ccc(N(C)C)cc3)sc2c1,-20%,-1%,-13%,?,0.89µM*,-8%
SMILES,VDR inh,Sfp PPTase inh,Tau FP inhib,Tau fluor cs,Tau ThT inhib,PLK1 PBD block
COc1ccc(NS(=O)(=O)c2ccc(NC(=O)c3ccccc3)cc2)nn1,?,15%,-1%,-15%,-11%,15µM*
COc1ccc(/C=C/C2=NC(=C\N(C)C)/C(=O)O2)cc1,-7%,79µM*,12%,?,?,-7%
CCCN1CCN(C(=O)c2ccc(CS(=O)c3ccc(Br)cc3)o2)CC1 (centres undefined),/,/,/,/,/,-1%
Cc1ccccc1-c1cncnc1NCCN1CCOCC1,?,-28%,-11%,-1%,-6%,/
COC(=O)c1cc(Cl)c(NC(=O)C(C)C)cc1OC,-13%,15%,-5%,-1%,1%,-5%
Clc1ccccc1-c1nnc2sc(C3COc4ccccc4O3)nn12 (centres undefined),?,18µM*,-3%,-16%,?,?
Cc1ccc(S(=O)(=O)n2nc(-c3ccco3)nc2N)cc1,1%,89µM*,-7%,-13%,-4%,-5%
CN1CC=C2C(C#N)=C(N)C(C#N)(C#N)[C@H](c3cccc(Cl)c3)C2C1 (some centres undefined),-24%,1%,?,-27%,20µM*,?
COc1cccc(-n2c(C)c3c(OC)cccc(=O)c3c2C)c1,6%,50µM*,?,-26%,25µM*,-28%
CCC(Nc1ncnc2ccc(-c3c(C)noc3C)cc12)c1ccccc1 (centres undefined),/,-18%,/,/,/,/
Cc1c(Cl)cccc1NC(=O)CC(c1cccs1)N1Cc2ccccc2C1=O (centres undefined),3%,/,-8%,-13%,8%,/
O=c1c(-c2cccs2)nc2cnc(Oc3cccc(Cl)c3)nc2n1C1CC1,?,-15%,/,/,/,/
O=C(COC(=O)c1ccc(F)cc1Cl)NC1CC1,/,/,/,/,/,-6%
COc1ccc(C2NCCc3c2[nH]c2ccccc32)cc1COc1ccc(F)cc1 (centres undefined),-5%,45µM*,4%,-13%,?,-14%
COC(=O)c1cc(N=Nc2c(C)[nH]c3ccccc23)cc(C(=O)OC)c1,-11%,0%,2%,?,?,-10%
NCCCCCCCCCCNS(=O)(=O)c1cccc2c(Cl)cccc12,24%,50µM*,-4%,-19%,?,/
Cc1cc(C)c2nc(SCC(=O)Nc3ccccc3N3CCOCC3)c(C#N)cc2c1,-8%,/,/,/,/,30µM*
O=C(NC(NNc1ccc([N+](=O)[O-])cc1)(C(F)(F)F)C(F)(F)F)c1ccc(F)cc1,?,-6%,-19%,?,?,-26%
Cn1c(SCCC#N)nnc1-c1ccc(F)cc1,/,20%,10%,-3%,-1%,/
COc1cc(Br)cc(CNc2ccc(F)c([N+](=O)[O-])c2)c1O,20%,25µM*,-1%,25µM*[quencher],16µM*,-2%
CCOc1cc(C2C(C(=O)OC)=C(C)NC3=C2C(=O)c2ccccc23)cc(Br)c1OCC (centres undefined),?,/,?,4µM*[quencher],?,/
CC(/C=C1\SC(=S)N(NS(=O)(=O)c2ccccc2)C1=O)=C\c1ccccc1,?,2%,?,-29%,10µM*,0%
Cc1ccc(N2C(S)=C(C#N)C(=O)NC2c2ccco2)cc1 (centres undefined),40µM*,-87%,?,-14%,?,-28%

# Compound activity as filed in PubChem BioAssay.
